Most compounds without a hit are left out; they make up all but 1.5% or so of the library.
PriA SSB inh – inhibitors of Klebsiella pneumoniae PriA binding to SSB C-terminal tail, primary screen, biochemical, AlphaScreen; PriA–SSB C-terminal tail interaction (Klebsiella pneumoniae); AID 1272365, 2023; inhibition, % at 33 µM; 0.6% of 430,000 active; AlphaScreen SSBct-PriA binding, biotinylated peptide; in the data active means inhibition mostly above about 37%, no sharp cut-off; inactive means mostly below about 20%;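 further: plate controls were negative control peptide for no effect and reference peptide for full effect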
CCHFV vOTU inh – CCHFV vOTU protease inhibitors, primary screen, biochemical, Pep-AMC substrate, fluorescence. AID 651958, 2012. 0.55% of 370,000 active. inhibition, % at 11.5 µM. Crimean-Congo hemorrhagic fever virus L polyprotein viral ovarian tumor (vOTU) protease …; in the data active means inhibition above about 30%; further: 0% = vehicle wells with enzyme and 100% = no enzyme wells
PrPC surface inh – inhibitors of human cell surface prion protein PrPC, primary screen, cell-based, TR-FRET | Major prion protein (Homo sapiens), P04156 | TR-FRET read-out | inhibition, % at 13.8 µM | 0.43% of 370,000 active | AID 720596, 2013; in the data active means inhibition above about 24%; further: 0% = median of the test wells and 100% = reference compound wells
VHR inh abs – VHR1 phosphatase inhibitors, primary screen, biochemical, absorbance, uHTS; AID 1654, 2009; 0.52% of 290,000 active; recombinant VHR phosphatase, pNPP absorbance; inhibition, % at 13.3 µM; Dual specificity protein phosphatase 3 (Homo sapiens), P51452; in the data active means inhibition above about 50%
Target sequence (P51452 whole entry, looked up): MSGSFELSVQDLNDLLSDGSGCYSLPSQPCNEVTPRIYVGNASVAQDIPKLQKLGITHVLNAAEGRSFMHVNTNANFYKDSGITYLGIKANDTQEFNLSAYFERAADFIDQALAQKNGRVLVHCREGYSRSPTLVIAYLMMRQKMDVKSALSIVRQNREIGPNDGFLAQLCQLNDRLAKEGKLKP
Vc quorum ag-1 – inducers of Vibrio cholerae quorum light production without autoinducers, primary screen, BH1578 luxS cqsA deficient, single point. activation, % at 18.7 µM. V. cholerae BH1578 lux reporter, luminescence, 6 h. 0.16% of 350,000 active; in the data active means activation mostly above about 9.7%, no sharp cut-off
TcdB inh – TcdB glycohydrolase inhibitors, primary screen, biochemical, single point, plate reader | Toxin B (Clostridioides difficile), P18177 | TcdB glycohydrolase enzymatic assay | inhibition, % at 9.99 µM | 0.24% of 350,000 active | AID 652162, 2013; in the data active means inhibition above about 10%
Vc quorum ag-2 – V. cholerae lux activation without autoinducers – BH1578 luxS cqsA deficient, cherry-pick, plate reader, dose response | 620 tested, under 10 active | AID 602243, 2012 | activation, % at 50 µM | shares compounds with Vc quorum ag-1 | V. cholerae BH1578 lux reporter, luminescence, 6 h; call rule not given here
HeLa 24h tox – HeLa cell cytotoxicity, dose response, cytotoxicity control, 24 h, dry powder; shares compounds with Vc quorum ag-1; HeLa viability, CellTiter-Glo ATP luminescence; activity change, negative = cytotoxicity, % at 35 µM; 25 tested, under 10 active; AID 624140, 2012;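 active means signal drop with fitted half-maximal concentration at or below twice the highest valid dose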
* = called active by the depositor; i = inactive; / = not tested or not shown; + = active, no number.

SMILES	PriA SSB inh	CCHFV vOTU inh	PrPC surface inh	VHR inh abs	Vc quorum ag-1	TcdB inh	Vc quorum ag-2	others
O=[N+]([O-])c1cc(S(=O)(=O)NC2=NCCCCC2)ccc1NCC1CCCCC1	40.8*	10.9	-5.1	1.7	1.5	-0.9	/
CCNc1ccc2noc3c2c1C(=O)c1ccccc1-3	40.1	16.3	-105.3	-26.4	-0.9	/	/
O=C(Cc1ccccc1)Nc1c(C(=O)Nc2ccc(OC(F)(F)F)cc2)oc2ccccc12	-12.0	/	/	/	/	/	/
CCC1Nc2ncnc(N3CCN(c4ccccc4)CC3)c2N(Cc2ccccc2)C1=O (centres undefined)	7.4	8.2	-0.7	/	6.2	0.0	0.4
O=C(O)c1ccc(/C=N/NC(=S)NCCN2CCOCC2)cc1	/	19.8	-4.2	29.7	-0.4	10.6*	/
O=C(COC(=O)c1cc(Cl)ccc1Cl)NC1CCCC1	-8.7	21.3	11.1	-11.2	28.4*	-1.2	29.2
O=C(c1ccc(C(=O)N2CCOCC2)nc1)N1CCOCC1	-12.4	0.5	-3.0	13.4	16.7*	/	-0.1
CC1(C(=O)N2CCN(c3ccc([N+](=O)[O-])cc3)CC2)CC1(Cl)Cl (centres undefined)	2.3	1.5	-21.4	4.9	25.5	0.6	1.8
C=CCn1c(NCc2ccccc2)nc2ccccc21	7.4	12.1	-1.3	31.1	16.7*	/	0.4
O=C(COC(=O)CNC(=O)c1ccco1)NCCN1C(=O)CSC1=O	-4.9	-4.1	0.2	11.7	12.5	/	1.6
Cc1cc(Cl)ccc1OCC(=O)OCC(=O)NC1CCS(=O)(=O)C1 (centres undefined)	8.7	9.1	-2.4	/	14.3	1.0	-0.2
COC(=O)c1cc(NC(=O)C2CC=CCC2C(=O)O)cc(C(=O)OC)c1 (centres undefined)	-16.1	-1.9	3.2	10.0	7.6*	/	1.0
CCCCCn1c(SCC(=O)OCC)nc2cc(C(=O)N3CCC(C(N)=O)CC3)ccc2c1=O	-5.3	-4.1	-5.0	25.0	14.3	/	0.0
CCN(CC)c1ccc(CNc2nnnn2C)cc1	-7.7	-13.2	-4.9	39.6	+	-2.9	i
Cc1ccc(C)c(NC(=O)CN(C)C(=O)CCN2C(=O)c3ccccc3C2=O)c1	9.8	-2.0	-3.2	28.2	25.0*	/	0.1
CC(C)c1ccc(OCC(=O)NC2CCCC2)cc1	-19.4	11.6	4.2	-2.5	/	0.5	i
CS(=O)(=O)C1CCN(C(=O)COc2ccccc2F)CC1	2.0	/	/	/	/	/	/
COc1ccc2c(c1)CCC(C)N2S(=O)(=O)c1ccc(C2CNC(=O)C2)cc1 (centres undefined)	2.5	7.5	8.4	-0.1	20.5	0.8	0.4
CCCOC(=O)c1ccc(NC(=O)C2CCCO2)cc1 (centres undefined)	-14.9	24.1	-2.0	-12.0	16.7*	/	0.1
CCCn1nnnc1NCc1ccc(F)cc1	5.2	-1.6	8.2	-23.3	i	-0.1	/
c1cc2c(cc1CNc1nc(N3CCOCC3)nc(N3CCOCC3)n1)OCO2	0.0	/	/	/	/	/	/
N#Cc1c(N)n(-c2cccc(C(=O)O)c2)c2nc3ccccc3nc12	-2.8	-376.2	-9.4	17.6	3.7	0.8	/
COc1coc(C(=O)Nc2ccc(F)cc2)cc1=O	-13.0	/	/	/	/	/	/
CC1(C)CC(NS(=O)(=O)c2ccccc2F)CC(C)(C)N1	-4.0	/	/	/	/	/	/
O=C(c1cc(C2CC2)n(C2CCS(=O)(=O)C2)n1)N1CCN(c2ccc(F)cc2)CC1 (centres undefined)	-1.0	/	/	/	/	/	/
SMILES	PriA SSB inh	CCHFV vOTU inh	PrPC surface inh	VHR inh abs	Vc quorum ag-1	TcdB inh	Vc quorum ag-2	others
COc1ccc(NC(=O)c2cc(S(=O)(=O)N3CCc4ccccc43)cn2C)c(OC)c1	0.6	/	/	-10.3	-0.2	/	/
CCOc1ccc(CC(=O)Nc2nc(-c3cccnc3)cs2)cc1	-3.0	/	/	/	/	/	/
COc1ccc(NC(=O)COc2cccc3c2CCNC3=O)cc1	-6.8	1.6	7.4	/	27.5*	-0.7	3.2
C[C@H]1CN([C@@H](C)CO)C(=O)c2cccc(NC(=O)C3CC3)c2O[C@H]1CN(C)S(=O)(=O)c1cccs1	3.9	5.4	4.0	/	24.4	-0.1	-0.2
O=C(NCc1nnnn1-c1ccc(F)c(F)c1)C1CC(=O)N(c2ccc(Cl)cc2)C1 (centres undefined)	6.0	/	/	/	/	/	/
O=c1c2c3c(sc2ncn1Cc1ccc(F)cc1)CCC3	-15.2	12.2	5.7	26.9	25.4	/	-0.3
Cc1ccc(C)c(S(=O)(=O)Nc2ccc(-n3cnnn3)cc2)c1	-7.1	/	/	/	36.7*	/	-0.1
CC(=O)c1c(N2CCN(c3ccccc3)CC2)nc(=S)n(-c2ccccc2)c1C	8.6	-5.4	-14.3	2.8	/	/	/
COc1cc(NC(=O)Cc2cccs2)ccc1-n1cnnn1	-24.0	7.5	1.3	-13.2	19.9	/	5.1
CCOc1ccc(NC(=S)Nc2cccc3cnccc23)cc1	33.1	22.0	-11.8	7.6	-0.2	/	/
O=C1CC(C(=O)N2CCN(c3ccc(F)cc3)CC2)CN1CCc1ccccc1 (centres undefined)	4.0	-6.7	0.5	17.0	-0.1	-0.1	/
COC(=O)c1ccc2c(=O)n(CCN3CCN(c4ccc(OC)cc4)CC3)c(=S)[nH]c2c1	10.0	/	/	/	/	/	/
COc1cc(COCC2CCN(C(=O)c3ccc(Br)o3)CC2)cc(OC)c1	13.0	/	/	/	/	/	/
CCOC(=O)C1CCCN(Cc2cccc(Cl)c2)C1 (centres undefined)	4.2	-11.0	0.0	4.3	12.5	/	0.2
COC[C@H]1CCCN(Cc2ccccn2)C1	3.0	/	/	/	/	/	/
Cc1noc(C)c1NC(=O)Nc1cccc2c1O[C@H](CN(C)S(=O)(=O)c1cccs1)[C@@H](C)CN([C@H](C)CO)C2=O	-4.2	-5.8	4.1	/	12.1	-0.2	0.2
CCOCc1cc(CN2CCC(CCC(=O)NC3CC3)CC2)ccc1OC	-14.5	-0.2	-3.1	27.6	i	-0.1	/
CCc1ccccc1NC(=O)CSc1ncc(-c2cccc(Br)c2)o1	-11.0	/	/	/	/	/	/
CCn1nnc(NCc2ccc(C)cc2)n1	/	/	/	/	/	/	/	HeLa 24h tox=9.7
c1cc2c(cc1Nc1nc(Nc3ccc4c(c3)OCO4)nc(N3CCOCC3)n1)OCO2	20.0	/	/	/	/	/	/
CC(C)(C)CC(=O)NCCc1csc2nc(-c3cccs3)nn12	-19.0	/	/	/	/	/	/
CCCn1nnnc1NCc1ccc(N(CC)CC)cc1	3.8	0.1	1.1	-16.1	/	-1.1	i	HeLa 24h tox=-3.4
Cc1cc(C(=O)OCC(=O)NC2CCCCC2)c(C)o1	-14.7	8.6	-7.0	19.4	175.1*	/	660.1

Source: PubChem BioAssay (several laboratories)
